Laboratory results: PubChem BioAssay AID504333 (National Center for Advancing Translational Sciences (NCATS), 2011)
The whole screen tested about 360,000 compounds, of which about 16,000 (4.4%) were called active. Inconclusive results (about 9%) are left out. The call rests on the fitted dose curve; in most records, active means well fitted inhibition curve with a large enough effect; inconclusive means small, poorly fitted or top-dose-only effect; inactive means no such curve, though single readings can be large or run the other way. This excerpt belongs to a sample that is enriched for actives.

Molecular target: Bromodomain adjacent to zinc finger domain protein 2B (Homo sapiens) (UniProt Q9UIF8)
Assay: qHTS Assay for Inhibitors of BAZ2B; further: nearly all actives have a fitted effect of over 60% in size
Settings: AlphaScreen BAZ2B-H3K14Ac peptide displacement; series mostly up to 114 µM; activity change, negative = inhibition: at the top concentration
Outline: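 Compounds, titrated to a top concentration of 110 uM, were incubated 30 min at room temperature with preformed BAZ2B/acetyl-K14 H3 peptide complex (50 nM each). Proximity signal was measured by AlphaScreen after 20 min with beads.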
On the % scale 0 is the no-effect control and ±100 the full control effect; potency means the concentration at half of the fitted maximal effect.

Chain of Bromodomain adjacent to zinc finger domain protein 2B (Homo sapiens) (Q9UIF8 whole entry, looked up, the tested form may be a part): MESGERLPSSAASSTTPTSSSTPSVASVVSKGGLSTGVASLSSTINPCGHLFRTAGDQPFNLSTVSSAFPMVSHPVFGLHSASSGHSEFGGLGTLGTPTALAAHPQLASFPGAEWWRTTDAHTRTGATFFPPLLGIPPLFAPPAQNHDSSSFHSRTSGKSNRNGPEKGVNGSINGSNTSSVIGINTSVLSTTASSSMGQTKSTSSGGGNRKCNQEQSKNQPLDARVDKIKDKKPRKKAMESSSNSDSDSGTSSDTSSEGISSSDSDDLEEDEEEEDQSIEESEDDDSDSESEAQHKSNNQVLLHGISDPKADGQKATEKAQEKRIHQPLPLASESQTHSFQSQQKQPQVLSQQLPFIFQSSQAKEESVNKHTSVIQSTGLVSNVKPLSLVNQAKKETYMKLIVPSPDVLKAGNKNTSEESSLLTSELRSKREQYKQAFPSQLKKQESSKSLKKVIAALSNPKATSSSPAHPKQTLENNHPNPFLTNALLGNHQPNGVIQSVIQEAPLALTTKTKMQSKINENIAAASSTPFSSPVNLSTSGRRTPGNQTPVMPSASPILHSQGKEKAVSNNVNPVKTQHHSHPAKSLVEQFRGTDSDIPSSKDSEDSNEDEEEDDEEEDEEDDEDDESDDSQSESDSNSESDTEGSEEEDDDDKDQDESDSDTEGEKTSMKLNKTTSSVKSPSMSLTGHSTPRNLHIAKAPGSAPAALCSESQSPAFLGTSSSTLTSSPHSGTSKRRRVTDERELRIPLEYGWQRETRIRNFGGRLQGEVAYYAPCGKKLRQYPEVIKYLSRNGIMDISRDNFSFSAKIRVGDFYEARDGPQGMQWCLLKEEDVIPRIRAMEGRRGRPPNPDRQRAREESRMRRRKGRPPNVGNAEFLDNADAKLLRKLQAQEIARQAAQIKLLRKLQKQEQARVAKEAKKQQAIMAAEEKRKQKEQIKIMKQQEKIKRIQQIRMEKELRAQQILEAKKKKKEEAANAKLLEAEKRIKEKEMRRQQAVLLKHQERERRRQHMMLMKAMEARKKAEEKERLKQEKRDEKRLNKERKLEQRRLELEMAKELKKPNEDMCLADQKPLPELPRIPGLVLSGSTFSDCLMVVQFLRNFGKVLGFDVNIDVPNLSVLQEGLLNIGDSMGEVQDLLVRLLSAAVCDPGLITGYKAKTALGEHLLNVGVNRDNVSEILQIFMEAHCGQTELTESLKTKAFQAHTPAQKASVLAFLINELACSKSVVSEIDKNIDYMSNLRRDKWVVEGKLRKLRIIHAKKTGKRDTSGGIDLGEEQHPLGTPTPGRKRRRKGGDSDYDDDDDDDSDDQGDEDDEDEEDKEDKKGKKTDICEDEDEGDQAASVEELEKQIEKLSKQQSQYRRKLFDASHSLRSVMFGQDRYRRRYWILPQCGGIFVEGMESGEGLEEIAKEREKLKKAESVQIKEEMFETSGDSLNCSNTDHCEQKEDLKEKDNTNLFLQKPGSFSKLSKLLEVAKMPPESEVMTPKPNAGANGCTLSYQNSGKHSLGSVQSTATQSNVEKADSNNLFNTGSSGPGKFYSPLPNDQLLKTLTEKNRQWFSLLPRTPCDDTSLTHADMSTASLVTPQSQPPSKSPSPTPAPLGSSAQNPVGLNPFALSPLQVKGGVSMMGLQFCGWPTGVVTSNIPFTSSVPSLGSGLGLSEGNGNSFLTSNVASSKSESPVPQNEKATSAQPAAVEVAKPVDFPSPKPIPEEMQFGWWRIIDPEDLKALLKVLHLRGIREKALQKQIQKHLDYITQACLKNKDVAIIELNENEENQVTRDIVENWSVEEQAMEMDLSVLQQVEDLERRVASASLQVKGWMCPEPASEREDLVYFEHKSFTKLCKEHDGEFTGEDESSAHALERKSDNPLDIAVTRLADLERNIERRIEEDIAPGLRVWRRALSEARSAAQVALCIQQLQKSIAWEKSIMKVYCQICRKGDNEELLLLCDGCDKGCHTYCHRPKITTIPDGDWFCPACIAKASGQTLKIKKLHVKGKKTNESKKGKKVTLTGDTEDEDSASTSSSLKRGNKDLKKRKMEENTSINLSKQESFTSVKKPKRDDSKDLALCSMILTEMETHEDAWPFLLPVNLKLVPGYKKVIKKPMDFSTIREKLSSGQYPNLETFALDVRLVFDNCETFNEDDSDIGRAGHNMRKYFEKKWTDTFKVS

Compound | activity change, negative = inhibition | Potency
COc1ccccc1NC(=O)c1sc2nc(C)c(C(=O)Nc3ccc(Cl)cc3)c(-c3ccc(Br)cc3)c2c1N | -20.6% (inactive) | 
O=C(c1ccc2c(c1)N(Cc1ccccc1)C(=O)c1ccccc1S2(=O)=O)N1CCC(Cc2ccccc2)CC1 | -17.7% (inactive) | 
COc1ccc(NC(=O)COCc2cc(-c3ccco3)on2)cc1 | 4.22% (inactive) | 
CC1=NN(c2ccccc2)C(=O)C1C(=O)c1ccc([N+](=O)[O-])cc1 (stereo unspecified) | -13.4% (inactive) | 
Cc1csc2nc(COC(=O)c3ccccc3NC(=O)c3ccccc3Cl)cc(=O)n12 | -0.509% (inactive) | 
CCOc1ccc(S(=O)(=O)c2cn(Cc3ccccc3)c3ccc(OCC)cc3c2=O)cc1 | -2.47% (inactive) | 
CCc1ccc(CNC(=O)c2ccc(CS(=O)c3ccc(Br)cc3)o2)cc1 (stereo unspecified) | 0.453% (inactive) | 
CN1/C(=C\C=C2\N=C(c3ccc(F)cc3)OC2=O)C(C)(C)c2ccccc21 |  | 50.1 µM (active)
O=C(COC(=O)c1cnc(Cl)c(Cl)c1)NCc1ccco1 |  | 50.1 µM (active)
Cn1nnc2c(N3CCN(c4ccccc4)CC3)ncnc21 | -20.7% (inactive) | 
Cc1ccccc1CN1CCC(CNC(=O)c2cc3ccc4cccnc4c3[nH]2)CC1 | 15.2% [at 57.1 µM] (inactive) | 
Cc1cc(C)cc(Nc2ncnc3onc(-c4ccc(F)cc4)c23)c1 | 15.2% [at 57.1 µM] (inactive) | 
Cc1cccc(N2CCN(C(=O)c3cnc(N4CCCC4)nc3C)CC2)c1C | -13.1% (inactive) | 
N#Cc1nc(-c2cccc3ccccc23)oc1N | -7.95% (inactive) | 
COc1ccc(OC)c(-c2csc(-c3c(N)c(C(=O)c4ccccc4)n4ccccc34)n2)c1 | -0.518% (inactive) | 
COC(=O)c1cc(NC(=O)CN2CCN(C(C)=O)CC2)cc(C(=O)OC)c1 | -8.23% (inactive) | 
O=C(CSc1nccn1Cc1ccc(F)cc1)NCc1ccccc1 | -22% (inactive) | 
CC1CCN(c2ccc([N+](=O)[O-])cc2C(N)=O)CC1 | -19.3% (inactive) | 
NC(=O)CSc1nnc(NC(=O)c2ccc(Br)o2)s1 |  | 56.2 µM (active)
Cc1ccc(C(=O)CC2(O)C(=O)N(CCc3ccccc3)c3ccc(Br)cc32)cc1 (stereo unspecified) | -13.9% (inactive) | 
CN(C)S(=O)(=O)c1ccc(C(=O)N(Cc2cccnc2)c2nc3c(F)cc(F)cc3s2)cc1 | 1.49% (inactive) | 
CN(C(=O)COC(=O)c1cc(-c2ccco2)nc2ccccc12)C1CCS(=O)(=O)C1 (stereo unspecified) |  | 39.8 µM (active)
COc1cc(/C=C2/C(=O)NN(c3ccc(F)cc3)C2=O)cc([N+](=O)[O-])c1O |  | 39.8 µM (active)
O=C(NCC(c1ccc(Cl)cc1)N1CCOCC1)c1ccccc1F (stereo unspecified) | -29.4% (inactive) | 
C/C=C/c1ccc(OCCOc2ccc(C=O)cc2OC)c(OC)c1 | -0.85% (inactive) | 
Cc1nc2ccn(Cc3cccnc3)c(=O)c2cc1C(=O)N1CCN(c2ccccc2F)CC1 | -10.5% (inactive) | 

Compound | activity change, negative = inhibition | Potency
Cc1cc(Nc2cccc(C(F)(F)F)c2)nc2ccc(NC(=O)c3ccc(=O)[nH]c3)cc12 | -5% (inactive) | 
Cn1c(=O)n(Cc2c(F)cccc2Cl)c(=O)c2c1nc1n2CCN1c1ccc(F)cc1 | -0.264% (inactive) | 
CCC1CCCCN1Cc1c(O)ccc2c(=O)c(Oc3ccccc3Cl)c(C(F)(F)F)oc12 (stereo unspecified) | 8.59% [at 57.1 µM] (inactive) | 
O=C(CN1CCN(S(=O)(=O)/C=C/c2ccccc2)CC1)NC(=O)NCc1ccco1 |  | 50.1 µM (active)
Cc1cc(C)c2sc(NC(=O)c3ccc(S(=O)(=O)N4CCCC4)cc3)nc2c1 | 0.487% (inactive) | 
CCn1c(-c2cc(OC)ccc2OC)csc1=Nc1c(C)n(C)n(-c2ccccc2)c1=O | -32.6% (inactive) | 
N#Cc1ccccc1Cn1cnc2nc3c(cc2c1=O)CCCC3 | -3.89% (inactive) | 
COc1ccccc1N1CCN(CC(=O)NC(=O)NCc2ccco2)CC1 | -3.12% (inactive) | 
CCc1ccc(-n2nc(C)c3c(C)cc(=O)n(CC(=O)Nc4ccc(F)cc4C)c32)cc1 | -2.03% (inactive) | 
Cc1oc2ncnc(N3CCCCC3)c2c1C(=O)N1CCN(c2cccc(Cl)c2)CC1 | -16.4% [at 57.1 µM] (inactive) | 
COc1ccc(Cc2nc3ccc(C(=O)NCc4ccccc4Cl)cc3o2)cc1 | -10.8% (inactive) | 
Cc1ccc(C(=O)Nc2nc(-c3ccccc3)ns2)cc1 | 1.63% (inactive) | 
Cc1ccc(NC(=O)CN2c3ccccc3S(=O)(=O)c3ccccc32)cc1F | -11.7% (inactive) | 
NC1=NN(c2cccc(C(=O)O)c2)C(=O)C1 | -32.4% (inactive) | 
CCc1nc(-c2cc(S(=O)(=O)N3CCN(c4ccc(OC)cc4)CC3)ccc2OC)no1 | -33.9% (inactive) | 
COC(=O)c1cccc(NC(=O)c2cccc(N3C(=O)CCC3=O)c2)c1 | 12.5% (inactive) | 
CN(C)c1cccc(C(=O)Nc2nc3ccc(S(=O)(=O)NC(C)(C)C)cc3s2)c1 | -20.8% (inactive) | 
N#Cc1ccc(CSc2nnc(-c3ccccn3)n2-c2ccc(Cl)cc2)cc1 |  | 50.1 µM (active)
FC(F)(F)c1nc2ccccc2nc1N/N=C/c1ccc(Cl)cc1 | -34.1% (inactive) | 
COc1ccccc1OCCNCC(O)COc1cccc2[nH]c3ccccc3c12 (stereo unspecified) |  | 39.8 µM (active)
Oc1ccc(/C=N/N(Cc2ccccc2)c2ccccc2)cc1 |  | 39.8 µM (active)
Cc1ccc(NC(=O)c2ccc3[nH]c(C)cc(=O)c3c2)c(C)c1 | 0.886% (inactive) | 
Cc1ccc(-n2nc(C)c3c(C)cc(=O)n(CC(=O)Nc4ccc(C(C)C)cc4)c32)cc1 | 5.9% (inactive) | 
O=C(CCC1CCCN(Cc2ccc(O)c(Cl)c2)C1)NCc1ccccc1F (stereo unspecified) | -15% (inactive) | 
COc1ccccc1-c1cc(C(F)(F)F)nc(S(=O)(=O)CCCC(=O)Nc2ccc(F)cc2F)n1 | -21.3% (inactive) | 
OCCN1CCN(C(=S)c2ccc(-c3ccccc3)cc2)CC1 | -7.79% (inactive) | 

Compound | activity change, negative = inhibition | Potency
CCCn1ccc2c(OCC(=O)NCc3ccc(F)cc3)cccc2c1=O | 2.51% (inactive) | 
CCc1ccc(N(CC)C(=O)CCn2cnc3onc(-c4ccc(F)cc4)c3c2=O)cc1 | -5.56% [at 57.1 µM] (inactive) | 
O=C(NCc1ccc2c(c1)CCN2C(=O)c1ccccc1)c1ccccc1 | -10.7% (inactive) | 
CCOc1ccc(CCNC(=O)c2csc3c2CCCCC3)cc1 | 3.42% (inactive) | 
Cc1ccc(C(=O)Nc2nnc(C3=COCCO3)o2)cc1C |  | 50.1 µM (active)
CC[C@H](C)[C@@H](C(=O)N1CCNCC1)n1cc([C@@H](N)Cc2ccc(O)cc2)nn1 | -27.4% (inactive) | 
Cc1cccn2c(=O)c(C=O)c(Nc3ccc(S(N)(=O)=O)cc3)nc12 | 6.46% (inactive) | 
Cc1cc(-c2ccccc2)n2nc(-c3ccccc3)cc2n1 | 323% (inactive) | 
O=C(c1cccc(Cl)c1)N1CCN(CCc2ccncc2)CC1 | -24.8% (inactive) | 
COc1ccc(-c2cc(C(=O)NCc3cc(OC)c(OC)c(OC)c3)[nH]n2)cc1 | -15.3% (inactive) | 
COc1cccc(N2CC(C(=O)Nc3c(C)cccc3C)CC2=O)c1 (stereo unspecified) | 5.13% (inactive) | 
CCOc1ccc(C(=O)c2cn(Cc3ccccc3OC)c3ccc(F)cc3c2=O)cc1 | -19.9% (inactive) | 
C#CCOCCOCCOCCNc1nc(N2CCN(C(=O)CCCCCCCCCCNC(=O)[C@H]([C@@H](C)CC)n3cc(CCCCN=C(N)N)nn3)CC2)nc(N2CCN(C(=O)CCCCCCCCCCNC(=O)[C@H](CO)n3cc(CCCSC)nn3)CC2)n1 |  | 50.1 µM (active)
COc1cc(OC)cc(C(=O)NC(=S)N2CCN(c3ccc(C(F)(F)F)cc3[N+](=O)[O-])CC2)c1 | 62.3% (inactive) | 
O=C(COc1ccc(/C=N/NC(=O)c2ccc(O)cc2)cc1)Nc1ccc([N+](=O)[O-])cc1 | -26.7% (inactive) | 
CNC(=O)c1cc2c(ccc3ccccc32)oc1=N | 4.85% (inactive) | 
CCc1ccccc1NS(=O)(=O)c1ccc2nc(-c3ccccc3)[nH]c2c1 | -12.9% (inactive) | 
Cc1cc(C)cc(NC(=S)NCc2ccc(F)cc2)c1 | -0.9% (inactive) | 
CCN(CC)CCNC(=O)c1cc2c(=O)oc3ccc(C)cc3c2s1 | -4.73% (inactive) | 
Cc1ccc(Nc2ccc3cc(S(=O)(=O)N4CCCCC4)ccc3n2)cc1F | 34.4% (inactive) | 
COc1ccccc1OCC(=O)O/N=C(\N)c1ccccn1 | -12.8% (inactive) | 
CCOC(=O)c1cccc(NC(=O)Cn2cnc3nc4c(cc3c2=O)CCCC4)c1 | 0.226% (inactive) | 
Cc1ccc(NC(=O)Cc2ccc(NC(=O)N3CCCCc4ccccc43)cc2)cc1 | -19.7% (inactive) | 
COc1ccc(NS(=O)(=O)c2cc3c4c(c2)CC(=O)N4CCC3)cc1Cl | -8% (inactive) | 
COc1ccc(NC(=O)c2sc3nc(-c4cc5cccc(OC)c5oc4=O)[nH]c(=O)c3c2C)cc1 | 5.3% (inactive) | 
CCC1=Nc2cc(C(=O)NCC(C)c3ccccc3)ccc2Sc2ccc(C)cc21 (stereo unspecified) | -4.79% (inactive) | 

Compound | activity change, negative = inhibition | Potency
CCc1ccccc1NC(=O)c1ccc2nc(CCc3ccccc3)oc2c1 | -26% (inactive) | 
O=C(Nc1cccc2cccnc12)c1cccc(N2C(=O)CCC2=O)c1 | 2.18% (inactive) | 
Cc1ccc(F)cc1S(=O)(=O)N1CCC(c2nc3ccccc3s2)CC1 | 0.45% (inactive) | 
CC(=O)N1CCN(CC(=O)Nc2ccc(SC(F)F)cc2)CC1 | -37.9% (inactive) | 
O=C(Nc1ncc([N+](=O)[O-])s1)C1COc2ccccc2O1 (stereo unspecified) | -24% (inactive) | 
CC(=O)c1ccc(NC(=O)CCc2nc(-c3ccc(C)cc3)no2)cc1 | -3.82% (inactive) | 
CCS(=O)(=O)c1nc(S(=O)(=O)c2ccc(C)cc2)c(NCc2ccc(Cl)cc2)s1 | -7.97% (inactive) | 
Cc1ccc(S(=O)(=O)n2nc(-c3ccc(Cl)cc3)nc2NCc2ccccc2)cc1 | 3.65% (inactive) | 
COc1ccccc1N1CCN(Cc2ccc(OC)c3ccccc23)CC1 |  | 28.2 µM (active)
CCCC(=O)Nc1cc2nn(-c3ccccc3)nc2cc1C | 2.37% (inactive) | 
c1ccc2c(C[n+]3csc4ccccc43)cccc2c1 |  | 56.2 µM (active)
Oc1c(CN2CCN(c3ccc(F)cc3)CC2)cc(Cl)c2cccnc12 |  | 22.4 µM (active)
COc1cccc(C(=O)NNS(=O)(=O)c2ccc(F)cc2)c1 | 8.36% [at 0.457 µM] (inactive) | 
COc1cc(C(=O)N(Cc2ccc(C(C)C)cc2)C2CCS(=O)(=O)C2)cc(OC)c1OC (stereo unspecified) | 2.98% (inactive) | 
O=S(=O)(O)Oc1c[nH]c2ccccc12 |  | 44.7 µM (active)
O=C(C1CCN(Cc2ccc(Cl)cc2)CC1)N1CCN(Cc2ccc3c(c2)OCO3)CC1 |  | 50.1 µM (active)
COc1ccccc1N1CCN(C(CNC(=O)C(=O)NCc2ccc(C)cc2)c2cccnc2)CC1 (stereo unspecified) | -3.79% (inactive) | 
CC(C)c1ccc2oc(-c3cc(NC(=O)c4cccs4)ccc3Cl)nc2c1 | -2.9% (inactive) | 
O=C(N/N=C/c1ccco1)c1ccc(C(=O)N/N=C/c2ccco2)o1 |  | 56.2 µM (active)
COc1ccc(-c2cc(=O)c3c(O)cc(O[C@@H]4O[C@H](CO[C@@H]5O[C@@H](C)[C@H](O)[C@@H](O)[C@H]5O)[C@@H](O)[C@H](O)[C@H]4O)cc3o2)cc1O | -3.8% (inactive) | 
COc1cc(OC)cc(C(=O)NCCc2csc3nc(-c4ccccc4F)nn23)c1 | -3.6% (inactive) | 
O=S(=O)(c1cccc2nonc12)N1CCN(c2cccc(Cl)c2)CC1 |  | 50.1 µM (active)
O=C(CN1C(=O)C2C3C=CC(C3)C2C1=O)Nc1nc(-c2ccccn2)cs1 (stereo unspecified) |  | 50.1 µM (active)
